A word on the inhibition: it is the change of the read-out against control, counted positive when it falls.

Our source for the inhibition values is PubChem BioAssay AID651636 (Sanford-Burnham Center for Chemical Genomics, 2012).

Hit rate of the full screen: of about 360,000 compounds, about 3,000 (0.83%) were called active. Rule as the data show it: active = inhibition above about 38%; inactive = the rest. The sample as a whole holds a higher share of actives than the screen did.

In this test the target is G-protein coupled receptor 183 (Homo sapiens) (UniProt P32249). Description: EBI2 receptor antagonists, beta-arrestin recruitment, primary screen, cell-based, luminescence, 7a,25-OHC stimulation, uHTS (AID 651636).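 Also: enzyme fragment complementation signal reports receptor beta-arrestin coupling in cells; 0% = agonist plus DMSO wells and 100% = wells without agonist.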 The following applies: 7a,25-OHC stimulated, at 5 µM, hits give high values. (Activated receptors often draw arrestin, which recruitment assays turn into a signal.)
Chain of G-protein coupled receptor 183 (Homo sapiens) (P32249 whole entry, looked up, the tested form may be a part): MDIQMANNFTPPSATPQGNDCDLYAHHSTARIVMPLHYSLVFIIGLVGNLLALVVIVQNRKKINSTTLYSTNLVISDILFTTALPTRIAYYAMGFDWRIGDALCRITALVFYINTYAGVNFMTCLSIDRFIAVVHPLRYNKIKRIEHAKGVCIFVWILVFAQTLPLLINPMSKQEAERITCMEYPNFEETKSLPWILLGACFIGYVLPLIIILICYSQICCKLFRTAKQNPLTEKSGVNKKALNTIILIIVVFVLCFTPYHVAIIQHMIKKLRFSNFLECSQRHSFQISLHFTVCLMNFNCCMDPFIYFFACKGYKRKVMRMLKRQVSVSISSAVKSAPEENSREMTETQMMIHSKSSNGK
Take `CCCCC/C=C/C1=CC(=O)C[C@H](c2ccc(Cl)cc2)C1`: the inhibition is 4.95% (inactive).

In the case of `O=C(Nc1ccc(S(=O)(=O)N2CCCCC2)cc1)C1CCN(C(=O)c2ccc(F)cc2)CC1`, the inhibition is 17% (inactive).

As to `COC(=O)CC(=O)N1CCN(c2ccc(Cl)c(Cl)c2)CC1`, the inhibition is -5.75% (inactive).

In the case of `CC[C@]1(C(=O)OC)[C@H]2C(=O)N(Cc3ccccc3)C(=O)[C@H]2[C@H]2CN=C(SCc3ccc(Cl)cc3)N21`, the inhibition is 19.5% (inactive).

As for `Cc1cnc(CN(C)C(=O)CC2C(=O)NCCN2Cc2cccc(F)c2F)[nH]1` (configuration not stated), the inhibition is -7.04% (inactive).

Take `Cc1ccc(-n2ncc3c2ncn2nc(-c4ccco4)nc32)c(C)c1`: the inhibition is -1.3% (inactive).

Consider `Cc1cc(OCCOc2cccc3cccnc23)c(C)cc1Cl`, for which the inhibition is 46.6% (active).

`CC(C)(C)OC(=O)C[C@@H]1C/C=C\C[C@@H](CC(=O)N[C@@H](CO)Cc2ccccc2)C(=O)N2CCC[C@H]2COC1=O`: the inhibition was 1.7% (inactive).

For the compound `CCc1nn(CCCC(=O)NC(C)c2ccccc2)c(=O)c2cc3occc3n12` (configuration not stated), the inhibition is -11% (inactive).

Regarding `Brc1ccc(/C=N/N2CCN(C3c4ccccc4-c4ccccc43)CC2)s1`, the inhibition was 6.47% (inactive).

On to `COc1ccc(-c2nc3c(s2)CCc2onc(-c4ccc(OC)cc4)c2-3)cc1`, for which the inhibition was -3.33% (inactive).

Turning to `COc1ccc(/C=C(/NC(=O)c2ccccc2)C(=O)Nc2cccc(C(=O)O)c2)cc1`, the inhibition was -12.6% (inactive).

With `Fc1ccc(N2CCN(Cc3cnc(Oc4ccc(Br)cc4)s3)CC2)cc1`, the inhibition is 46.4% (active).

Take `Cc1ccc(CN2CC(C(=O)NNC(=O)Cn3ccc(C(F)(F)F)n3)CC2=O)cc1` (configuration not stated): the inhibition was 7.75% (inactive).

For the compound `COc1ccc(Nc2cc(Sc3ccc(OC)cc3)ncn2)cc1`, the inhibition is 55.7% (active).

As to `COc1cc(C(C)=O)ccc1OC(=O)CN1C(=O)c2ccccc2C1=O`, the inhibition was -7.55% (inactive).

`Cc1ccc(S(=O)(=O)N2CC3C(=O)C[C@@H](c4ccccc4Cl)N(S(=O)(=O)c4ccc(C)cc4)C3CC2c2ccccc2)cc1` (some centres not stated): the inhibition is 17% (inactive).

For the compound `ONC(=Nc1ccc(Cl)cc1)c1ccccc1Cl`, the inhibition is -0.13% (inactive).

Regarding `Cc1nc(-c2ccccc2)sc1C(=O)/C=C/c1ccccc1`, the inhibition is 55.4% (active).

Take `O=C(NCc1ccc(Cl)cc1)c1cc2c(nc3sccn32)s1`: the inhibition is 12.5% (inactive).

As to `O=C(/C=C/c1ccc(Cl)cc1)N1CCN(c2ccccc2[N+](=O)[O-])CC1`, the inhibition is 93.1% (active).

Consider `N#Cc1ccc(C(c2nnnn2CCc2ccccc2)N2CCCCCC2)cc1` (configuration not stated), for which the inhibition was 50.2% (active).

Take `O=C(NCC(O)c1ccc([N+](=O)[O-])cc1)C1CCCCC1` (configuration not stated): the inhibition was 19.3% (inactive).

Consider `NS(=O)(=O)c1ccccc1NC(=O)c1c(O)c2ccccc2[nH]c1=O`, for which the inhibition was 2.5% (inactive).

On to `CCn1c(SCC(=O)NNC(=O)c2ccc(OC)cc2)nnc1C(C)C`, for which the inhibition is 12.9% (inactive).

Consider `Cc1ccc2oc(=O)c3cnn(CC(=O)N4CCCCCC4)c3c2c1`, for which the inhibition is 57.7% (active).

Turning to `CCOC(=O)N1CCN(C(=O)C[C@@H]2C[C@@]3(C(=O)OC)CC(C)(C)CC=C3N(Cc3ccco3)C2=O)CC1`, the inhibition was 3.44% (inactive).

Turning to `Cc1cccc(-c2nc3c(c(SCC(=O)N4CCOCC4)n2)CCCC3)c1`, the inhibition was 4.2% (inactive).

Regarding `Cn1c(N)c(C(=O)COC(=O)C23CC4CC(CC(C4)C2)C3)c(=O)n(C)c1=O`, the inhibition was -6.77% (inactive).

For the compound `O=C(NCCNc1ccc([N+](=O)[O-])cc1)c1cccc2c(Br)cccc12`, the inhibition was 44.2% (active).

In the case of `O=C(CN1C(=O)NC2(CCCCC2)C1=O)N1CCN(C(=O)c2cccs2)CC1`, the inhibition was -15.2% (inactive).

Consider `CN1CCN(C(=O)Cn2c(C(F)(F)F)nc3ccccc32)CC1`, for which the inhibition is -3.36% (inactive).

`Cc1cccn2c(=O)c3cc(C(=O)NC4CCCCC4)sc3nc12`: the inhibition is 8.11% (inactive).

Regarding `COc1ccccc1C(c1nnnn1C(C)(C)C)N1CCN(Cc2ccccc2)CC1` (configuration not stated), the inhibition was -27.6% (inactive).

As for `CCOC(=O)[C@]12CCCC=C1N(CCC1=CCCCC1)C(=O)[C@H](CC(=O)N1CCSCC1)C2`, the inhibition is 7.49% (inactive).

In the case of `O=C1C(=O)N(c2ccccc2)c2ccccc21`, the inhibition is 4.82% (inactive).

Turning to `O=C(c1ccc(Cl)nc1)N1CCN(S(=O)(=O)c2ccc3c(c2)OCCO3)CC1`, the inhibition was 17.6% (inactive).

Regarding `Cn1c(=O)cc(SCC(=O)N2CCN(C(=O)c3ccco3)CC2)c2ccccc21`, the inhibition was -7.92% (inactive).

On to `Cc1cc(Cl)c2oc(C(=O)N3CCC(O)(c4ccccc4)CC3)c(C)c2c1`, for which the inhibition was 73.4% (active).

Turning to `CCOc1ccc(C(=O)N(Cc2ccc(N(C)C)cc2)C2CCS(=O)(=O)C2)cc1` (configuration not stated), the inhibition was 7.56% (inactive).

For the compound `COc1ccc2cc(C3=CC(=O)C[C@H](c4ccc5c(c4)OCO5)C3)ccc2c1`, the inhibition was 71.7% (active).

Take `O=C(COc1ccc(Cl)cc1[N+](=O)[O-])N1CCCCC1`: the inhibition was 5.52% (inactive).

For `CC(=O)CCS(=O)(=O)c1ccc(C)c(C)c1`, the inhibition is -7.62% (inactive).

Consider `Cn1nnnc1SCC(=O)N1CCN(C(c2ccccc2)c2ccccc2)CC1`, for which the inhibition is 36.1% (inactive).

Turning to `Cc1cc(C(=O)N2CCN(c3ccccn3)CC2)c(C)o1`, the inhibition is -3.6% (inactive).

For `O=C(Nc1ccc(S(=O)(=O)N2CCCCC2)cc1)C1CC(=O)N(c2ccc(F)cc2)C1` (configuration not stated), the inhibition is 45.7% (active).

In the case of `O=C(c1ccc(-n2cnnn2)cc1)N1CCN(C(c2ccccc2)c2ccccc2)CC1`, the inhibition is 79% (active).

As to `O=C(CCCC(=O)N(CC(=O)NC1CCCC1)Cc1ccccc1Cl)Nc1ccccn1`, the inhibition is -4.48% (inactive).

For the compound `CC(Oc1ccc(F)cc1)C(=O)N1CCN(c2ncccn2)CC1` (configuration not stated), the inhibition was -0.409% (inactive).

Take `COC(=O)C1CCN(C(=O)NC2CC(=O)N(c3ccc4c(c3)OCCO4)C2)CC1` (configuration not stated): the inhibition is 8.78% (inactive).

In the case of `N#CC1=C(SCc2ccc(C#N)cc2)N=C(N)C(c2nc(-c3ccccc3)cs2)C12CCCCC2` (configuration not stated), the inhibition was 15.1% (inactive).

As for `Cc1ccc(S(=O)(=O)NCCNC(C)c2ccc(Br)cc2)cc1` (configuration not stated), the inhibition was 43.7% (active).

Turning to `CCCn1nc(C(=O)N2CCCc3ccccc32)c2ccccc2c1=O`, the inhibition was 14.1% (inactive).

As for `COC1=CC(=O)OC(C)(c2ccccc2)C1` (configuration not stated), the inhibition was -4.31% (inactive).

For `Cc1onc(-c2ccccc2Cl)c1C(=O)N(Cc1ccc(N(C)C)cc1)C(C)C`, the inhibition is 1.77% (inactive).

Regarding `CC(=O)c1ccc(S(=O)(=O)N2CCN(C(=O)/C=C/c3ccc4ccccc4n3)CC2)cc1`, the inhibition is 62.3% (active).

As for `O=C(NCCNc1ccc([N+](=O)[O-])cc1Cl)c1ccccc1F`, the inhibition was -4.29% (inactive).

Take `CCOC(=O)C(C)Oc1cccc2c(=O)n(CC(=O)N3CCc4ccccc43)ccc12` (configuration not stated): the inhibition is 11.2% (inactive).

Turning to `Cc1nnnn1/C(=C\c1ccccc1)C(=O)OCC(=O)N1CC2(C)CC1CC(C)(C)C2` (configuration not stated), the inhibition was 31.6% (inactive).

Consider `CCN(CC)c1ccc(S(=O)(=O)N2CCCCC2)cc1NC(=O)C1=COCCO1`, for which the inhibition is 1.67% (inactive).

Consider `CCOC(=O)C1=NN(c2ccc(Cl)cc2)/C(=C/C2=NCCc3cc(OC)c(OC)cc32)S1`, for which the inhibition is 6.84% (inactive).

Take `O/N=C(\c1ccc2c(c1)OCCO2)C1CCCCC1`: the inhibition was 4.5% (inactive).

Consider `COc1ccc(-n2c(Cc3cccn3C)nnc2SCC(=O)Nc2cc(C)cc(C)c2)cc1`, for which the inhibition was 49.5% (active).

In the case of `C=CCOc1c(CNn2cn[nH]c2=S)cccc1OC`, the inhibition was -9.2% (inactive).

As to `Oc1c(CN2CCN(c3ccc(F)cc3)CC2)cc(Cl)c2cccnc12`, the inhibition is 54.1% (active).

As for `C=CCOC(=O)C1=C[C@@H](c2ccccc2)C[C@@H](OCc2ccc(CO)cc2)O1`, the inhibition is 7.13% (inactive).

Turning to `Cc1c(C)c2ccc(OCC(=O)N3CCN(c4cccc(Cl)c4)CC3)cc2oc1=O`, the inhibition is 11.5% (inactive).

For `O=C1C=C(c2cccc(Br)c2)C[C@@H](c2ccc(F)cc2)C1`, the inhibition is 36.7% (inactive).

As to `COc1ccc([C@H]2CC(=O)C=C(/C=C/c3ccccc3)C2)cc1`, the inhibition was 34.9% (inactive).

With `COc1ccc(OC)c(/C=C/C(=O)c2ccc3c(c2)OCO3)c1`, the inhibition was 8.22% (inactive).

With `O=C1NC(c2ccccc2)Cc2ccncc21` (configuration not stated), the inhibition is -15.8% (inactive).

Take `CCOc1ccccc1N1CCN(C(=O)c2ccc3[nH]c(C)c(C)c3c2)CC1`: the inhibition is 18.2% (inactive).

As to `O=C(NCc1ccc(F)cc1)C1CCN(C(=O)Nc2ccc(F)cc2)CC1`, the inhibition is 16% (inactive).

With `CC(=O)c1nn(-c2cccc(Br)c2)cc1C(=O)c1cccc2ccccc12`, the inhibition is 12% (inactive).

With `CC(=O)c1ccc(OCC(O)CN2CCN(S(=O)(=O)c3cccc(Br)c3)CC2)cc1` (configuration not stated), the inhibition was 40.3% (inactive).

As to `O=S1(=O)CC(N2CCN(CCO)CC2)CN1Cc1cn(Cc2cccc(Cl)c2)nn1` (configuration not stated), the inhibition was -6.79% (inactive).

In the case of `CC(=O)N1c2ccc(S(=O)(=O)NCCC(=O)N(C)C3CCCCC3)cc2CC1C` (configuration not stated), the inhibition is -4.73% (inactive).

Consider `COc1ccccc1CNC(=O)C1CCN(C(=O)[C@@H]2Cc3ccccc3CN2)CC1`, for which the inhibition was -0.14% (inactive).

For `Cn1c(=O)c(=O)n(C)c2cc(S(=O)(=O)CCC(=O)N3CCCCC3)ccc21`, the inhibition is -3.96% (inactive).

Take `O=C(CCNS(=O)(=O)c1ccccc1)NCCCc1ccccc1`: the inhibition is -0.453% (inactive).

Turning to `COc1ccc(S(=O)(=O)N2CCCCC2)cc1NC(=O)c1cc([N+](=O)[O-])ccc1N1CCOCC1`, the inhibition was 15.7% (inactive).

In the case of `COc1ccc(N2C(=O)C(O)C2c2ccc(C)cc2)cc1` (configuration not stated), the inhibition was -10.7% (inactive).

Consider `COc1cccc(-c2cnc(OC(C)(C)C)nc2OC(C)(C)C)c1`, for which the inhibition was -3.37% (inactive).

For the compound `Cc1cc(C)c(C#N)c(SCc2[nH]nc3c2C(c2ccccc2)C(C#N)=C(N)O3)n1` (configuration not stated), the inhibition was 63.3% (active).

In the case of `O=C(C(c1ccccc1)c1ccccc1)N1CCN(CC(O)COc2ccccc2)CC1` (configuration not stated), the inhibition is 53.5% (active).

In the case of `CCN1CCN(C(=O)CCN2C(=O)c3ccccc3C2=O)CC1`, the inhibition was 5.39% (inactive).

Consider `OC[C@@H]1CN(C2CCCC2)C[C@H](n2cnc3c(NC4CCC4)ncnc32)O1`, for which the inhibition was -9.08% (inactive).
